Caspase-1 inhib = qHTS Assay for Allosteric/Competitive Inhibitors of Caspase-1 | Caspase-1 enzyme, Ac-WEHD-AFC fluorogenic rate | Potency, µM (titrated, usually from 57.5 µM), hits mostly inhibitors | actives 0.03% (n = 75,000)
UbGFP stabilizer = Ubiquitin-GFP Assay; Ubiquitin-GFP reporter cells, proteasome inhibition, GFP fluorescence; response scale: untreated = 0%, 10 µM MG-132 = 100%; Potency, µM (titrated, usually from 45.9 µM), hits mostly activators; 67,000 tested, under 10 active; active = well fitted activation curve with a large enough effect, not every such curve was filed as active; inconclusive = small, poorly fitted or top-dose-only effect, or another doubt; inactive = no such curve, though single readings can be large or run the other way
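Proteasome blockade was scored as a rise in GFP-expressing U2OS cells carrying a ubiquitin(G76V)-GFP construct, imaged after 4 hr compound treatment at 37 °C across a 46 uM–2.9 nM series.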
GBA mod = Glucocerebrosidase | Lysosomal acid glucosylceramidase (Homo sapiens), P04062 | purified enzyme, resorufin glucoside fluorescence (screen aimed at inhibitors), 20 min | Potency, µM | actives 1.1% (n = 48,000); in the data active = potency below about 15 µM; inconclusive = mostly about 16 µM to 33 µM;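 also: the screen sought inhibitors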
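Wild-type enzyme at 0.2 nM final in 50mM citric acid/KH2PO4, 10mM sodium taurocholate, 0.01% tween-20, pH 5.9, with resorufin beta-D-glucopyranoside at 30 uM final. Compounds titrated, 20 min at RT, red fluorescence read; AC50 from titration.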
HBB splice mod = qHTS Assay for Modulators of Hemoglobin Beta Chain Splicing; HBB splicing reporter cell assay, activation; EGFP reporter with mutant IVS2-654 intron; response scale: normalised to 500 nM splice-correcting PNA; Potency, µM (titrated, usually from 46.1 µM), usual class: activators; actives 0.06% (n = 65,000)
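HeLa cells stably expressing EGFP interrupted by mutant beta-globin intron 2 (IVS2-654), 500/well in 2% FCS. Treated with compound for 2 days at 37C. Splicing correction scored as total well GFP intensity (488 nm excitation, 500-520 nm emission); 500 nM antisense PNA served as control.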
GFP derepression = qHTS Assay for Epigenetic Modulators; mouse C127i GFP locus derepression, cytometry, 30 h; Potency, µM (titrated, usually from 46.1 µM); actives 0.09% (n = 68,000)
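Murine C127i mammary cells carrying a silenced, stably integrated CMV-driven GFP reporter were treated with compound for 30 hours at 37 C. After PBS washes, GFP-positive cells were counted by laser-scanning microplate cytometry.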
Caspase-7 inhib = qHTS Assay for Allosteric/Competitive Inhibitors of Caspase-7 | Potency, µM (highest dose often 57.5 µM), usual class: inhibitors | P55210 | recombinant caspase-7, Ac-DEVD-AFC fluorescence rate | AID 889, 2007 | actives 0.02% (n = 75,000); active = well fitted inhibition curve with a large enough effect in the main read-out, with a control signal flat, not every such curve was filed as active; inconclusive = small, poorly fitted or top-dose-only effect, or a change in a side signal
Each line names hits and unclear results; the compound was inactive in the other large screens. This is one part of a sample in which hits are shown more often than they occur. Unless noted, calls follow the shape of the dose curve; as a rule, active = well fitted curve in the direction sought with a large enough effect; inconclusive = small, poorly fitted or top-dose-only effect, or another doubt; inactive = no such curve, though single readings can be large; an effect the other way counts as inactive or inconclusive.

CN1CSC(=S)N(C)C1	GFP derepression 6.3µM (no result: GBA mod)
Cc1ccc2c(c1)C1CN(C)CCC1N2C(=O)c1ccc(Br)o1 (centres undefined)	none
FC(F)(F)c1ccc2c(c1)ncn2C1CCN(Cc2nnnn2C2CCCCC2)CC1	none
CCCC(=O)Nc1ccc(N2CCN(CC)CC2)c(Cl)c1	GBA mod 1.7 (no result: HBB splice mod)
CN1C[C@H](CNC(=O)OCc2ccccc2)C[C@H]2c3cccc4c3c(cn4C)C[C@@H]21	none (no result: GBA mod)
Nc1ccc([N+](=O)[O-])cc1N	none (no result: UbGFP stabilizer, GBA mod, GFP derepression)
CCn1nc(-c2ccccc2)nc2c(=O)n(C)c(=O)nc1-2	Caspase-1 inhib 0.79µM, Caspase-7 inhib inconclusive
CN1C(=O)C(C2c3ccccc3C(=O)N2Cc2ccccc2)C(=O)N(C)C1=O (centres undefined)	GBA mod 12
CC(C)(C)n1c(O)c(C=Nc2ccc3c(c2)CCC3)c(=O)[nH]c1=O	GBA mod 11
Oc1ccc2c3c1O[C@@H]1[C@@H](O)CC[C@]4(O)[C@H](C2)N(CC2CCC2)CC[C@@]314	none (no result: GBA mod)
CCCCC/C=C\C/C=C\C/C=C\C/C=C\CCCC(=O)Nc1ccc(O)cc1	none (no result: GBA mod, HBB splice mod)
Cc1ccc2c(c1)C1CN(C)CCC1N2S(=O)(=O)c1ccccc1 (centres undefined)	GBA mod 10

High-throughput results from PubChem.
